Results as given in PubChem BioAssay AID1159580 (chemical genetic matrix, 2015).
The campaign covered roughly 5,500 compounds. About 2,000 (36%) were called active. Roughly 18% stayed inconclusive and do not appear here. Rule as the data show it: active = normalized growth mostly below about 0.91 (no sharp cut-off); inconclusive = no clear call, values can overlap the other calls; inactive = mostly above about 0.92. The list shows a part of the results.

Assay: chemical genetic growth profiling, strain panel (AID 1159580);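 also: tested at 20 µM; growth read once vehicle control cultures reached saturation at 30 °C; 1 = growth at the plate median or of vehicle wells; lower values mean less growth of the strain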
Settings: S. cerevisiae deletion strains, growth OD

Measured: normalized growth

CNCCCC1c2ccccc2C=Cc2ccccc21
inactive: locus YAL013W, strain DEP1, stronger effect = lower value 0.989 | locus YAL040C, strain CLN3, stronger effect = lower value 1.08 | locus YCL061C, strain MRC1 (second series), stronger effect = lower value 1 | locus YDR363W, strain ESC2, stronger effect = lower value 1.03 | locus YER002W, strain NOP16, stronger effect = lower value 1.01 | locus YHR030C, strain SLT2, stronger effect = lower value 0.974 | locus YHR079C, strain IRE1, stronger effect = lower value 0.965 | locus YJL095W, strain BCK1, stronger effect = lower value 0.959 | locus YJR066W, strain TOR1, stronger effect = lower value 0.954 | locus YJR075W, strain HOC1, stronger effect = lower value 0.985 | locus YLR113W, strain HOG1, stronger effect = lower value 0.956 | locus YMR307W, strain GAS1, stronger effect = lower value 1 | locus YNL153C, strain GIM3, stronger effect = lower value 1.02 | locus YNL175C, strain NOP13, stronger effect = lower value 1.01 | locus YNL183C, strain NPR1, stronger effect = lower value 0.924 | locus YNL197C, strain WHI3, stronger effect = lower value 1.02 | locus YNL224C, strain SQS1, stronger effect = lower value 1.06 | locus YOR083W, strain WHI5 (second series), stronger effect = lower value 1.04 | locus YOR231W, strain MKK1, stronger effect = lower value 0.976 | locus YPL055C, strain LGE1, stronger effect = lower value 1 | locus YPL256C, strain CLN2, stronger effect = lower value 0.945
